± gives the standard deviation.

The experiment relates to EfPiwi piRISC loaded with L1MC piRNA (26 nt). Kind of experiment: pre-steady-state target cleavage rate (min^-1); auxiliary factor: none (no Gtsf1); guide: L1MC piRNA 5'p-UAACUAAAUACUAUGCAAGCUGUAGG; MIWI and MILI are mouse PIWI proteins and EfPiwi is from a freshwater sponge; tags in brackets are library labels; higher = faster piRNA-guided slicing of the target. The protocol: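 Cleave-'n-Seq: a library of target RNAs (target site in constant flanks) at […] was incubated with 1 nM active freshwater sponge Ephydatia fluviatilis Piwi piRISC (synthetic 5'-monophosphorylated piRNA guide) with or without 500 nM EmGtsf1 at 33 °C for 1 min to 16 h. Uncleaved targets were sequenced and the pooled three trials fitted to a burst-and-steady-state model to give the pre-steady-state cleavage rate (min^-1). Sequence is the target site only. Fits with R² ≤ 0 are excluded.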
As for UCCUGGAUCAGCUUGCAUAGUAUUUACUUA, the “pre-steady-state target cleavage rate” value was < 0.0001. On to “UCCUGGAUGUCGAAGCAUAGUAUAAUCAAA [g8:g16:cont:t1A]”, for which the “pre-steady-state target cleavage rate” value was < 0.0001.

On to UCCUGGAUGUCGAAGCAUAGUAUAUACUUA, for which the “pre-steady-state target cleavage rate” value is < 0.0001. As for UCCUGGAUGUCCUUGCAUAGUUUUUAGUAA, the “pre-steady-state target cleavage rate” value was < 0.0001. For “UCCUGGAUGUCGAACGUAUGUAUUUAGUUU [g2:g11:cont:t1U]” the value was < 0.0001; for UCCUGGAUGUCGAACGUAUGAAUUUAGAUA, < 0.0001.

In the case of UCCUGGAUGUCGAUCCAUAGUAUUUACUUA, the “pre-steady-state target cleavage rate” value was < 0.0001. As to UCCUGGAUGUCGUUGAAUAGUAUUUAGUUA, the “pre-steady-state target cleavage rate” value was < 0.0001.

As for UCCUGGAUGUCGAACGAUAGUAUUUGGUUA, the “pre-steady-state target cleavage rate” value was < 0.0001.

With UCCUGGUACAGCUUGGUAAGUAUUUACAAA, the “pre-steady-state target cleavage rate” value is < 0.0001. For UCCUGGAUGUCCUUGCAUUCAAUUUAGUAA the value was < 0.0001; for “UCCUGCUACAGCUUGCAUACAUAAAUCAAA [g12:g25:cont:t1A]”, < 0.0001; for UCCUGGAUGUCGAAGCAAAGUAUUUACUUA, < 0.0001. As for UCCUGGAUGUCGAACGUAUCUGAUUUAGUUA, the figure is < 0.0001; as for “UCCUGGUACAGCUUGCAAUCAUAAAUCAAA [g14:g24:cont:t1A]”, < 0.0001; as for UCCUGGAUGUCGAAGCAUAGUAUUUUGAUA, < 0.0001. For the sequence UCCUGGAUCAGCUUGCAUUGUAUAUAGUUA, the “pre-steady-state target cleavage rate” value was < 0.0001. For UCCUGGAUGUCCAUGCAUAGUAUAUAGUUA, the “pre-steady-state target cleavage rate” value is < 0.0001. For UCCUGGAUGAGCUUGCAUAGUAGUUUAGUUA, the “pre-steady-state target cleavage rate” value was 0.0124 ± 0.0079. As to “UCCUGGAUGUCGAACGUUAGUAUUUAGUUU [g2:g13:cont:t1U]”, the “pre-steady-state target cleavage rate” value was < 0.0001. Regarding UCCUGGAUGUCGAUGCAGUAGUAUUUAGUUA, the “pre-steady-state target cleavage rate” value was < 0.0001. As for UCCUGGAUGUCGAUCCAUAGUAAUUAGUUA, the figure is < 0.0001; as for UCCUGGAUGUCGAUGCAUAGUAUUAUGUUA, < 0.0001.

As for UCCUCCUACACGAUGCAUAGUAUUUACAAA, the “pre-steady-state target cleavage rate” value is < 0.0001. For UCCUGGAUGUCGAACGUUCGUAUUUAGUUA the value was < 0.0001; for UCCUGGAUGUCGAACGAUACUAUUUAGAUA, < 0.0001; for UCCUGGAUGUCGAUGCACAGUAUUUAGUUA, < 0.0001. For UCCUGGAUGUCGAACCCUAGUAUUUAGUUA, the “pre-steady-state target cleavage rate” value is < 0.0001.

With UCCUGCUACAGCUUGCAUAUGUAUUUAGUUA, the “pre-steady-state target cleavage rate” value is < 0.0001. UCCUGGAUGUCGAACGUAUGAUUUAGUUA: the “pre-steady-state target cleavage rate” value is < 0.0001. As for UCCUGGAUGUGCUUGCAUAGUCUUUAGUUA, the figure is 0.00821 ± 0.0047; as for UCCUGGAUGUCGAACGUAUCUAUCUUAGUUA, < 0.0001; as for UCCUGGAUGUCGAACGAUAUAUUUAGUUA, < 0.0001. Regarding UCCUGGAUGUCGAAGCAUAGUUUUUAGUUA, the “pre-steady-state target cleavage rate” value is < 0.0001. Regarding UCCUGGAUGUCGAACGUAUGUAUUUAGUAA, the “pre-steady-state target cleavage rate” value was < 0.0001. For UCCUGGAUGUCGAUGCAUAGGAUUUAGUUA, the “pre-steady-state target cleavage rate” value was < 0.0001. Take UCCUGGAUGUCGAUGCAUAGUCAUUUAGUUA: the “pre-steady-state target cleavage rate” value is < 0.0001. Take UCCUGGAUCAGCUUGCAUAGUGUUUAGUUA: the “pre-steady-state target cleavage rate” value worked out at 0.00696 ± 0.0045.

Turning to UCCUGGAUGUCGAACGAGUAGUAUUUAGUUA, the “pre-steady-state target cleavage rate” value was < 0.0001. For UCCUGGAUGUCGAACGUUACUAUUAAGUUA the value was < 0.0001.
